Screens as filed in PubChem.
Integrin act MD = activates integrin-mediated alleviation for muscular dystrophy; AID 624291; 350,000 tested, 0.064% active; alpha7betagal myoblasts, beta-gal FDG fluorescence, 48 h; Potency, µM (titrated, usually from 38.3 µM), most hits filed as activators; active = well fitted activation curve with a large enough effect; inconclusive = small, poorly fitted or top-dose-only effect; inactive = no such curve, though single readings can be large or run the other way; note: nearly all actives have a fitted effect of over 60% in size
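alpha7betagal+/- myoblasts (passage 13, 250/well) treated 48 h at 37C with compounds at 1:260 dilution of DMSO stock. Lysed, then beta-galactosidase activity read as FDG fluorescence (ex 480/em 540) after 30 min, with pre-read for autofluorescence.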
D3 ag = agonists of human D3 dopamine receptor; max activation, %; 410,000 tested, 0.58% active; D3R DiscoveRx beta-arrestin cells, luminescence, 90 min; in the data active = max activation above about 30%
Target sequence (P35462 whole entry, looked up): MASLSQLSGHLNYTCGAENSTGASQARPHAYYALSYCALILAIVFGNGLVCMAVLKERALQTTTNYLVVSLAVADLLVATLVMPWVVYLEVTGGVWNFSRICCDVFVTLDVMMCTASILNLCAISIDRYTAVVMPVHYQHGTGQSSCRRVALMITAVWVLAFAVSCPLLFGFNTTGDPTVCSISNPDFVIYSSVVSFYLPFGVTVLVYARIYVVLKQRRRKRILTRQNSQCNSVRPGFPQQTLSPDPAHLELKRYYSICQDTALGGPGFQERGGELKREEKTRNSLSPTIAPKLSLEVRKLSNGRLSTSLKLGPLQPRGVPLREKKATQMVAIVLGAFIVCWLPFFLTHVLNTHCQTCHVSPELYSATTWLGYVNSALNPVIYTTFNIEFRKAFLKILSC
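Agonist-mode cell screen: cells plated at 1500/well and incubated overnight at 37 °C, then exposed to library compounds for 90 min at 37 °C. Detection reagent was added for 30–60 min at room temperature, and luminescence was read.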
DRD3 antagonist = blocks the human D3 dopamine receptor; P35462; D3R cells, DiscoveRx beta-arrestin luminescence, antagonist mode; stronger effect = lower value; max response, negative = inhibition, %; 360,000 tested, 2.5% active; in the data active = max response below about -50%; inconclusive = no clear call, values can overlap the other calls
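Cells plated overnight at 1500 cells/well, then exposed to library compounds with dopamine controls for 90 minutes at 37 degrees C. DiscoveRx reagent added for 30–60 minutes at room temperature; luminescence read, quantitative HTS format.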
Large screens that a line does not name were inactive; ! = repeats disagree. Only some compounds are listed: those with a hit (about 2.9% of all), similar ones and a draw of the others.

S=C(NC1CCCCC1)NC1CC2CCC(C1)N2Cc1ccccc1 (stereo not given)	DRD3 antagonist -79
COc1ccc(CCNC(=S)NC2CCN(Cc3ccccc3)CC2)cc1	Integrin act MD inconclusive, DRD3 antagonist -83
O=c1oc2ccccc2nc1/C=C(O)/C=C\c1ccccc1	DRD3 antagonist -55.5
COC(=O)c1cccc(OCCCN2CCC(C(O)(c3ccccc3)c3ccccc3)CC2)c1	DRD3 antagonist -92.5 (no result: Integrin act MD)
COc1cccc(CNc2ccc3[nH]c(=O)[nH]c3c2)c1OCc1ccc(F)cc1	DRD3 antagonist -53.5
Cc1cccc(C)c1NC(=O)CN(C)CC(=O)Nc1sc2c(c1C(N)=O)CCC2	none
O=C(NC1=NCCS1)c1sc2cc(F)ccc2c1Cl	none
O=c1[nH]c(SCCOc2ccccc2)nc2ccccc12	none
COc1cccc(OC)c1OCC(O)CN1CCN(c2ccccc2F)CC1 (stereo not given)	DRD3 antagonist -57
Cc1ccc(-c2nc(N)n(C(=O)c3ccco3)n2)cc1	none
CCn1c(C)nc2cc(S(=O)(=O)N3CCCCC3)ccc21	none
COc1ccccc1NC(=O)CCN1CCCCCC1	DRD3 antagonist -111
Cc1ccc(C2C(C(=O)c3cc4ccccc4o3)=C(O)C(=O)N2CCN2CCOCC2)cc1 (stereo not given)	none
Clc1ncccc1-c1nc2ccccc2s1	none
CCOC(=O)c1ccc(NC(=O)NCc2ccccn2)cc1	none
N#CC(C#N)=C1C=CC=CN1/C(=C\c1ccco1)C(=O)c1ccc(Br)cc1	DRD3 antagonist -99
COC(=O)C1=C(C(=O)OC)[C@@H]2N(C)c3ccccc3[C@@]23C[C@@H](CO)N(C(=O)c2cccs2)C3=N1	DRD3 antagonist -51
O=C(CCCC(=O)OCC(Cl)=C(Cl)Cl)Nc1ccccc1F	none
C[C@H](CO)N1C[C@H](C)[C@@H](CN(C)C(=O)Nc2ccc(C(F)(F)F)cc2)Oc2ccc(NC(=O)NC3CCCCC3)cc2C1=O	none
COc1ccc(C(=O)N/C(=C\c2ccco2)C(=O)OCc2ccco2)cc1	none
Cc1ccccc1-c1cc(C(=O)Nc2nc3c(s2)CCCC3)c2ccccc2n1	DRD3 antagonist -91
CC(C)(C)c1nn(-c2ccccc2)c2[nH]c(=O)c(CNCc3ccco3)cc12	none
CC1CCc2c(nc3nc[nH]n3c2=O)C1 (stereo not given)	DRD3 antagonist -53.1
Brc1cccc(CNCCSc2nnnn2-c2ccccc2)c1	none (no result: Integrin act MD, DRD3 antagonist)
CCOC(=O)C1CCN(Cc2ccc(F)c(F)c2)CC1	DRD3 antagonist inconclusive
Cc1cc(C(=O)OCC(=O)NCc2ccccc2Cl)c(C)o1	none
CC(=O)c1cccc(NC(=O)C2CC(=O)N(CCc3ccccc3)C2)c1 (stereo not given)	none
CCN(CC)CCNC(=O)C1c2cc(OC)c(OC)cc2C(=O)N(C)C1c1cccs1 (stereo not given)	DRD3 antagonist -97.5
N=C(N)SCc1nc2ccccc2c(=O)n1-c1ccccc1Cl	none
O=C(O)c1ccc(-c2ccccc2C(F)(F)F)o1	none
O=S1(=O)CCO[C@H]2Cc3ccccc3[C@H]2N1Cc1ccc(Cl)cc1	D3 ag 54
COCCN=c1scc(-c2cccs2)n1/N=C/c1ccc(O)c(O)c1O	D3 ag 90
CC(C)(C)c1nn(-c2ccccc2)c2[nH]c(=O)c(CNc3ccc4c(c3)OCCO4)cc12	DRD3 antagonist -75
COc1ccc2nccc(/C=C/c3ccnc4ccc(OC)cc34)c2c1	none
O=C(NC1CC2CCCC(C1)N2Cc1ccccc1)C1CCCCC1 (stereo not given)	Integrin act MD inconclusive, DRD3 antagonist -65
CN(CC(=O)Nc1ccc(Cl)cc1)C(=O)Cc1c(F)cccc1Cl	none
O=C1C2CC=CCC2C(=O)N1Cc1ccccc1 (stereo not given)	none
COc1ccc(N2CCN(C(=O)CSc3nnc4c5cc(C)ccc5n(C)c4n3)CC2)cc1	D3 ag 42.9
COc1ccccc1N1CCN(Cc2ccco2)CC1	DRD3 antagonist -76.1
Cn1c(=O)c2c([nH]c(=S)n2CCCc2ccccc2)n(C)c1=O	none
N#C/C(=C/c1ccco1)C(N)=S	DRD3 antagonist inconclusive
Cc1onc(-c2ccccc2)c1C(=O)NCCc1ccncc1	none
COc1ccc(NC(=O)CSc2nnnn2C2CCCCC2)c(OC)c1	none
CC(C)(O/N=C(\C(=O)N[C@@H]1C(=O)N2C(C(=O)[O-])=C(C[n+]3ccccc3)CS[C@H]12)c1csc(N)n1)C(=O)O	none (no result: Integrin act MD, DRD3 antagonist)
O=C(O)c1ccc(-n2ncc(Cl)c(Cl)c2=O)cc1	none
Cc1ccc(Nc2nc(=O)c3cccnc3s2)cc1	DRD3 antagonist -102
CC1(C)CC(NC(=O)C23CCC(C)(C(=O)C2=O)C3(C)C)CC(C)(C)N1 (stereo not given)	none
COc1ccccc1NC(=O)Nc1ccnn1C1CCCCC1	none
CCOC(=O)C1[C@H]2C(=O)N(CCCOC)C[C@]23C=C[C@H]1O3 (stereo not given in full)	none
CCc1nnc(N2CCN(c3ncnc4c3oc3ccccc34)CC2)s1	none
COc1ccc(N2CCN(CCNC(=O)Nc3ccc(C)cc3Cl)CC2)cc1	none
O=C(NC1CCCCC1)N1CCCC(c2nc3ccccc3[nH]2)C1 (stereo not given)	DRD3 antagonist -126
CCOC(=O)C1CCN(C(=O)Cn2ncc3c([nH]c4ccccc43)c2=O)CC1	none
CC1(C)CC(=O)C2=C(C1)N=C1SCCC(=O)N1C2c1cccc([N+](=O)[O-])c1 (stereo not given)	none
COc1ccc(NC(=O)/C(Cl)=C(/Cl)S(=O)(=O)Cc2ccc(C)cc2)cn1	DRD3 antagonist -77
OCC[C@@H]1C[C@H](O)[C@@H](O)[C@]2(OCc3ccc(CO)cc32)O1	DRD3 antagonist -64 (no result: Integrin act MD)
O=C(NCC1CCN(Cc2cccc(Cl)c2)CC1)Nc1ccc(Cl)cc1	DRD3 antagonist -61
CC(c1nc2ccccc2o1)N1C(=O)c2ccccc2C1=O (stereo not given)	DRD3 antagonist -53
COc1cc(F)ccc1-c1cc(C(=O)Nc2cc(OC)c(OC)c(OC)c2)[nH]n1	none (no result: Integrin act MD)
S=c1[nH]nc(-c2cc(-c3ccccc3)n[nH]2)n1/N=C/C(Br)=C/c1ccccc1	DRD3 antagonist -67
C#CCSc1nc2sc3c(c2c(=O)n1Cc1ccccc1)CCCC3	none (no result: Integrin act MD, DRD3 antagonist)
CC(C)N(Cc1ccccc1)C(=S)Nc1ccc(F)cc1	none
COc1ccc(NC(=O)CN(C)C(=O)CCCc2nc3ccccc3c(=O)[nH]2)cc1	none
CCN(CC(=O)Nc1ccc(C)c(F)c1)CC(=O)NC(C)(C)C	none
COc1ccc(OC)c(NC(=O)CSc2nnnn2C2CCCC2)c1	D3 ag 36
CC(C)CC(=O)n1nc(-c2cccnc2)nc1NCc1ccc(F)cc1	none (no result: Integrin act MD, DRD3 antagonist)
Cc1cc(C)cc(-n2ccn(Cc3ccccc3C)c(=O)c2=O)c1	none (no result: Integrin act MD, DRD3 antagonist)
CN(Cc1ccon1)C(=O)CC1C(=O)NCCN1Cc1ccccc1C(F)(F)F (stereo not given)	none
Cc1ccc(C(=O)NCCN2C3=NC[C@H](Cc4ccc(O)cc4)N3C[C@H]2Cc2ccc(O)cc2)cc1Br	DRD3 antagonist inconclusive
